Results on 3 compounds are retold here after PubChem BioAssay (NCATS).

Test [1] is described as follows: Viability counterscreen for antagonist of constitutive androstane receptor (CAR) against the NCATS DSHEA and TCM libraries (AID 1794837).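 Further: compound exposure lasted 24 h before viability reading; 0% is about no effect.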 The gist of the method:
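Cell viability, CellTiter-Fluor, Ex/Em 405/540 nm, 1 h at 37C. HepG2-CYP2B6-hCAR, 2,500 cells/well; cpds + CITCO 48 uM final (antagonist mode), 24 h, 37C/5% CO2.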

Test [2] can be described thus: Viability counterscreen for agonist of constitutive androstane receptor (CAR) against the NCATS DSHEA and TCM libraries (AID 1794838). Further: 0% is about no effect. In short, it runs like this:
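Viability by CellTiter-Fluor fluorescence, 405/540 nm, after 1 h at 37C. HepG2-CYP2B6-hCAR cells were exposed 24 h to test substances in presence of 0.75 uM PK11195 (final).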
Background: The purpose of a counterscreen is to sort out artefacts and off-target activity.

In test [3] the target is Nuclear receptor subfamily 1 group I member 3 (Homo sapiens) (UniProt Q14994). Kind of test: Primary qHTS for agonist of constitutive androstane receptor (CAR) against the NCATS DSHEA and TCM libraries (AID 1794839).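 Further: HepG2 cells expressing human CAR with a CYP2B6 reporter plus PK11195 antagonist; 0% is about no effect.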 In short, it runs like this: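 Luminescence from ONE-Glo luciferase was the agonist read-out in HepG2-CYP2B6-hCAR cells exposed 24 h to test substances. Wells also held the CAR antagonist PK11195 at 0.75 µM final. Viability was by CellTiter-Fluor fluorescence.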

Test [4] can be described thus: HepG2 viability counterscreen (readout 2: ATP content) against the NCATS DSHEA and TCM libraries (AID 1794840). Further: 0% is about no effect. In short, it runs like this: (§1)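 1,000 HepG2 cells/well, 4 h attach; compounds ~24 h, 37C/5% CO2. Readout 1: GF-AFC 25 uM final, 30 min, fluorescence 380/510 nm. Readout 2: CellTiter-Glo, 30 min RT, luminescence.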
Test [5] in a line: HepG2 viability counterscreen (readout 1: protease activity) against the NCATS DSHEA and TCM libraries (AID 1794841).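 Further: cells exposed to compounds for about 24 h before the protease read; 0% is about no effect.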 The gist of the method: as §1
The target of test [6] is Cytochrome P450 3A4 (Homo sapiens) (UniProt P08684). Kind of test: qHTS for inhibitors of CYP3A4 against the NCATS DSHEA and TCM libraries (AID 1919971).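 Further: on the % scale 0 is the no-effect control and ±100 the full control effect; inhibition lowers luminescence from luciferin made by CYP3A4.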 The gist of the method: (§2)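 Light output from converted D-luciferin reports remaining CYP activity. Compounds preincubate with enzyme and substrate for 15 min; NADPH regeneration (1x final) runs the reaction for 30-45 min.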

Test [7] has as its target Cytochrome P450 2D6 (Homo sapiens) (UniProt P10635). Kind of test: qHTS for inhibitors of CYP2D6 against the NCATS DSHEA and TCM libraries (AID 1919972). Further: on the % scale 0 is the no-effect control and ±100 the full control effect. The gist of the method:
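Steps: enzyme plus luciferin substrate dispensed; test substances pinned; 15 min RT; 1x NADPH regenerating solution added, 30–45 min RT protected from light; detection reagent, 30 min RT; luminescence measured. Minus-enzyme wells as background.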
Background: In qHTS, concentration-response curves come from the screen itself.

Test [8] addresses Cytochrome P450 2C9 (Homo sapiens) (UniProt P11712). Kind of test: qHTS for inhibitors of CYP2C9 against the NCATS DSHEA and TCM libraries (AID 1919973).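 Further: luminogenic pro-luciferin CYP2C9 substrate turned into luciferin with NADPH regeneration; series mostly up to about 34 µM; on the % scale 0 is the no-effect control and ±100 the full control effect.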 The gist of the method:
as §2

Test [9] deals with Cytochrome P450 2C19 (Homo sapiens) (UniProt P33261). Kind of test: qHTS for inhibitors of CYP2C19 against the NCATS DSHEA and TCM libraries (AID 1919974).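 Further: luminescence from luciferin released by CYP2C19 oxidation of a pro-luciferin substrate; on the % scale 0 is the no-effect control and ±100 the full control effect.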 In short, it runs like this:
as §2

Test [10] is described as follows: KB-3-1 P-gp reporter qHTS against the NCATS DSHEA and TCM libraries (AID 1919975). Further: 0% is about no effect. The gist of the method: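 CellTiter-Glo luminescence viability readout; KB-3-1 parental cells, 500/well, attached ~4 h, then compound for ~72 h, 37C, 5% CO2. Bortezomib intraplate control.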
The target in test [11] is Cytochrome P450 1A2 (Homo sapiens) (UniProt P05177). The test can be described thus: qHTS for inhibitors of CYPIA2 against the NCATS DSHEA and TCM libraries (AID 1919976). Further: potency means the concentration at half of the fitted maximal effect. The gist of the method:
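In this quantitative HTS, inhibition of recombinant human CYP1A2 was measured as loss of luciferin-derived luminescence. Turnover ran 30-45 min at RT after NADPH regeneration solution was added.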

Test [12] can be described thus: qHTS Counterscreen for compound interference against the NCATS DSHEA and TCM libraries (AID 1919978).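 Further: compounds preincubated with 1 µM D-luciferin or buffer before detection reagent; % of control where 0% means no effect.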 To be noted: firefly luciferase detection reagent interference, luminescence. In short, it runs like this: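 Luminescence counterscreen for detection-kit interference: compounds at 19.5 nM–39.8 uM final, 15 min RT with 1 uM D-luciferin or buffer only; detection reagent added, 30 min RT, then read.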

Test [13] can be described thus: Dual reporter qHTS for agonist of Pregnane X Receptor (hPXR) against the NCATS DSHEA and TCM libraries: Fluorescence readout (AID 1920058). Further: 0% is about no effect. The gist of the method:
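Measures viability of the PXR reporter HepG2 line by protease-substrate fluorescence (405/540 nm), taken 1 h after CellTiter-Fluor addition. Substances are tested as concentration series over a ~24 h exposure, with rifampicin as agonist control.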

The target in test [14] is Nuclear receptor subfamily 1 group I member 2 (Homo sapiens) (UniProt O75469). Kind of test: Dual reporter qHTS for agonist of Pregnane X Receptor (hPXR) against the NCATS DSHEA and TCM libraries: Luminescence readout (AID 1920059). Further: 0% is about no effect. In short, it runs like this: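 hPXR-Luc HepG2 cells, 2000/well in 5% charcoal-stripped FBS medium, attached 5 h, then exposed 24 h at 37C to compounds. Viability by CellTiter-Fluor, then luciferase luminescence with ONE-Glo.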

The target is the same in test [15]. The test can be described thus: Dual reporter qHTS for antagonist of Pregnane X Receptor (hPXR) against the NCATS DSHEA and TCM libraries: Luminescence Readout (AID 1920060). Further: 0% is about no effect. The gist of the method:
(§3)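 Rifampicin-stimulated (2 uM final) hPXR-luciferase HepG2 cells were treated for 24 h with DSNP/TCM substances. Viability came from CellTiter-Fluor fluorescence, reporter activity from ONE-Glo luminescence.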

A short description of test [16]: Dual reporter qHTS for antagonist of Pregnane X Receptor (hPXR) against the NCATS DSHEA and TCM libraries: Fluorescence Readout (AID 1920061). Further: 0% is about no effect. The gist of the method: as §3

Structures are written as SMILES. Unmarked numbers belong to inactive results. Records with an inconclusive call do not appear. The source made the active and inactive calls. The call rests on the fitted dose curve; in most records, active means well fitted curve in the direction sought with a large enough effect; inconclusive means small, poorly fitted or top-dose-only effect, or another doubt; inactive means no such curve, though single readings can be large; an effect the other way counts as inactive or inconclusive.

Chain of Cytochrome P450 3A4 (Homo sapiens) (P08684 whole entry, looked up): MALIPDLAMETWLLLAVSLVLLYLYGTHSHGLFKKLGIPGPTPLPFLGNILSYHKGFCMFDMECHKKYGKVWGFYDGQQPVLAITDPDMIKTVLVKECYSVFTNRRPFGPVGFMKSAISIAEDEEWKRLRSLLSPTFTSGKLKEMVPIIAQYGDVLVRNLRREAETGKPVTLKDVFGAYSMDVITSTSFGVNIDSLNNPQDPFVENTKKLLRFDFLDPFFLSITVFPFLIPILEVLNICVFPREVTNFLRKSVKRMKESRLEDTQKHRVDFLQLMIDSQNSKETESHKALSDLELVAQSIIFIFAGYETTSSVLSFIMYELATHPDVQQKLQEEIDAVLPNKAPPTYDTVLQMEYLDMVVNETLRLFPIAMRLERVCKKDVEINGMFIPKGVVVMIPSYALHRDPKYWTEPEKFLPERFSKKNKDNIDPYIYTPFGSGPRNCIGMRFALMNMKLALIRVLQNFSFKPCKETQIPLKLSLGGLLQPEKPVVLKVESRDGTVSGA
Chain of Cytochrome P450 2D6 (Homo sapiens) (P10635 whole entry, looked up): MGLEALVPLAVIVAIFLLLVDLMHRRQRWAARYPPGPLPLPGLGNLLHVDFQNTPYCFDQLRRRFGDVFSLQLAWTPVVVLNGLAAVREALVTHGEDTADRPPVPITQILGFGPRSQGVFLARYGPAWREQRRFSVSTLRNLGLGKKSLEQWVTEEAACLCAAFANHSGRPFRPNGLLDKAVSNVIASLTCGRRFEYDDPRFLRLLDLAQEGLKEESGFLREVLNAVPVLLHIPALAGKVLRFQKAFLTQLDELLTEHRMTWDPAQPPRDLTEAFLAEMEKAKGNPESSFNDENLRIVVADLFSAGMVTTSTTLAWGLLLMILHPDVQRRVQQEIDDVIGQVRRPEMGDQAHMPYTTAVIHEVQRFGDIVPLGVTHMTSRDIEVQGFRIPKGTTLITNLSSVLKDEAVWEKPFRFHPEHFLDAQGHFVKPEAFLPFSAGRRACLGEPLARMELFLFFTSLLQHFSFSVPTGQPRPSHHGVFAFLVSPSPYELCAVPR
Chain of Cytochrome P450 1A2 (Homo sapiens) (P05177 whole entry, looked up): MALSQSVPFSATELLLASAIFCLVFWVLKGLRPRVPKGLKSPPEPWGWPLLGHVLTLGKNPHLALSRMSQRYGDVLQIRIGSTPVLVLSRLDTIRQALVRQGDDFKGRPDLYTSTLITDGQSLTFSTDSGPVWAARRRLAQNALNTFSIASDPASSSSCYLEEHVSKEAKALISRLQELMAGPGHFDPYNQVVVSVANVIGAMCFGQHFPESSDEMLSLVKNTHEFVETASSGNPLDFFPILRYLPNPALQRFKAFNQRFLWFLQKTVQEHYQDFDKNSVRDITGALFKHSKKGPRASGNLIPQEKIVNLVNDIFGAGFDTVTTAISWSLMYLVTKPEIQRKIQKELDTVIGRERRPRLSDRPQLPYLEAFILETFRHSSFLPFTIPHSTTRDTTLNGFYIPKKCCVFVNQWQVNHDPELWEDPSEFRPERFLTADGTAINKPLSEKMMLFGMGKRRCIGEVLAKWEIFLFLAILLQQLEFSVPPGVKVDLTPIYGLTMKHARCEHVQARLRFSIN
Chain of Nuclear receptor subfamily 1 group I member 2 (Homo sapiens) (O75469 whole entry, looked up): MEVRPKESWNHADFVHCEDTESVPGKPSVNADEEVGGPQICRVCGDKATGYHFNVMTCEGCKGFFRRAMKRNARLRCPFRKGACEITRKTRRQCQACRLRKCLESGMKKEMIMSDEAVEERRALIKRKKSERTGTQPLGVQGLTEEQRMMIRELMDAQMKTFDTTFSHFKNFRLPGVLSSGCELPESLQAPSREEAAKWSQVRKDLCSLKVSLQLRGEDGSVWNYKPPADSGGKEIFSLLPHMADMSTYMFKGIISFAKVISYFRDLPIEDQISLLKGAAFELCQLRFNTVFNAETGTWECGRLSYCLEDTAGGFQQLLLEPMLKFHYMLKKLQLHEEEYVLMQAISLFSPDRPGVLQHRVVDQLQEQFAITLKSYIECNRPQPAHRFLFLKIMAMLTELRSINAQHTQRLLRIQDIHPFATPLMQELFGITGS
Chain of Cytochrome P450 2C9 (Homo sapiens) (P11712 whole entry, looked up): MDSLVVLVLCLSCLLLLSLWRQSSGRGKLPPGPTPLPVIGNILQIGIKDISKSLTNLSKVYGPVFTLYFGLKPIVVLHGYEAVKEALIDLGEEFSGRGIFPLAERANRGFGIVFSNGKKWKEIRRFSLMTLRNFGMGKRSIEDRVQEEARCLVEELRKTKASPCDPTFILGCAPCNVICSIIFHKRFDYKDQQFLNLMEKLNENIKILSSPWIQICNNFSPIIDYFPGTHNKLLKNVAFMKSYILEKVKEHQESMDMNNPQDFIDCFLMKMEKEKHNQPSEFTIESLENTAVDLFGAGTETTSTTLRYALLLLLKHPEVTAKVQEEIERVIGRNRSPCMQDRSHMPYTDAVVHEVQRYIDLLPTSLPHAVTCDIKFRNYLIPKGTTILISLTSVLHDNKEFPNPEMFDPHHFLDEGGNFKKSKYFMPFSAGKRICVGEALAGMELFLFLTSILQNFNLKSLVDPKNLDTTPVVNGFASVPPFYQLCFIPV
Chain of Nuclear receptor subfamily 1 group I member 3 (Homo sapiens) (Q14994 whole entry, looked up): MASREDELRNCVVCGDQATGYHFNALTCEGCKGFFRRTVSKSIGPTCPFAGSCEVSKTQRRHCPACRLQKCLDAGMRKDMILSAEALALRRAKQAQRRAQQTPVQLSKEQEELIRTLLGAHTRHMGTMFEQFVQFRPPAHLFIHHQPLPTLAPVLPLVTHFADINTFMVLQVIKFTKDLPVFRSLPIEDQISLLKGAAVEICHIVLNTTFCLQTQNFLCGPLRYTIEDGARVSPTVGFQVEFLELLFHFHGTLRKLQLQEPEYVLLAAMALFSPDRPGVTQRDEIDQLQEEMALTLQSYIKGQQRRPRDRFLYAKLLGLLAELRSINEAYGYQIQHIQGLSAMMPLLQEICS
Chain of Cytochrome P450 2C19 (Homo sapiens) (P33261 whole entry, looked up): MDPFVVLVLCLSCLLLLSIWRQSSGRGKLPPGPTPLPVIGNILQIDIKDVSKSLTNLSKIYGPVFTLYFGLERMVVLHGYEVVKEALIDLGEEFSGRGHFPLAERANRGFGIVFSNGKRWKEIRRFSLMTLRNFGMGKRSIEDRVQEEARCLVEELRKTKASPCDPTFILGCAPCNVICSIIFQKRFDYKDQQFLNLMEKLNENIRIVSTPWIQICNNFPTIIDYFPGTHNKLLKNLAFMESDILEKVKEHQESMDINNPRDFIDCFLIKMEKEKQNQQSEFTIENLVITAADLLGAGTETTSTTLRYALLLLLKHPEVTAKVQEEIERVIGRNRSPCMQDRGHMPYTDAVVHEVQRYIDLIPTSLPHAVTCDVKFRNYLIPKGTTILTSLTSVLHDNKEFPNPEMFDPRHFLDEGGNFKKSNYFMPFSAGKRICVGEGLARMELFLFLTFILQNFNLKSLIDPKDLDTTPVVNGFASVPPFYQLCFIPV

Take `CC(=O)O[C@H]1[C@H](O[C@H]2CC[C@]34C[C@]35CC[C@]3(C)[C@@H]([C@@]6(C)CC[C@@H](C(C)(C)O)O6)[C@@H](O)C[C@@]3(C)[C@@H]5C[C@H](O[C@@H]3O[C@H](CO)[C@@H](O)[C@H](O)[C@H]3O)[C@H]4C2(C)C)OC[C@@H](O)[C@@H]1O`: the call in test [1], in [2], in test [4], in [5], in test [10] and in [13] was inactive. For the same compound, the call in [15] and in test [16] was inactive. Also, the Potency result in [3], in test [6], in [7], in test [8], in [9] and in [11] was “inactive” in each case. In test [14], the Potency result is “inactive”. The max response in [12] is -3.47%.

Take `CC(=O)OC/C=C/c1ccccc1`: the outcome in [1], in [2], in test [4], in test [5], in test [10] and in test [13] was inactive. In addition, the result in test [15] and in test [16] was inactive. Further, the Potency entry in test [3], in test [6], in [7], in [8] and in test [14] was “inactive” throughout. Further, in [11], the Potency is 28.2 µM (active). The max response in test [12] is 3.54%.

On to `O[C@@H]1[C@@H](O)[C@H](OC/C=C/c2ccccc2)O[C@H](CO[C@@H]2OC[C@H](O)[C@H](O)[C@H]2O)[C@H]1O`, for which the compound was classed as inactive in test [1], in test [2], in [4], in test [5], in test [10] and in [13]. Moreover, the outcome in [15] and in test [16] was inactive. The Potency entry in test [3], in test [6], in test [7], in [8], in [9] and in [11] was “inactive” in each case. The Potency result in [14] was “inactive”. The max response in test [12] is 4.06%.
